In PubChem BioAssay (EPA / NIEHS):
Active and inactive are the calls of the source. The calls were made as follows: active = hit-call score of the fitted dose curve at least 0.9, where 1 is the maximum; inactive = score below 0.9.

Test system: not listed separately
Assay: ATG_SREBP_CIS: Attagene CIS-FACTORIAL HepG2 Assay for human Sterol Regulatory Element Binding (SREBP) (AID 2282962)
Settings: HepG2 Attagene cis-factorial SREBP reporter, mRNA; actives raise or lower the signal
Outline: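 Endogenous factor activity is measured in HepG2 through multiplexed reporter units under cis-element control. Following a 24 h incubation, reporter transcripts are reverse-transcribed, PCR-amplified and sized by capillary electrophoresis; activity is fitted in both directions relative to DMSO.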

Row | SMILES | outcome | AC50
1 | Cc1ccc(N)c(S(=O)(=O)O)c1 | inactive | –
2 | CC1CC(O)CC(C)(C)C1 (configuration not stated) | inactive | –
3 | O=C(O)CNc1ccccc1 | inactive | –
4 | Cc1ncc[nH]1 | inactive | –
5 | O=Cc1ccccc1S(=O)(=O)O | inactive | –
6 | CCOc1ccc(NC(=O)CC(C)O)cc1 (configuration not stated) | inactive | –
7 | CC(C)(N=C=O)c1cccc(C(C)(C)N=C=O)c1 | inactive | –
8 | CCCCC1(COC(=O)CCC(=O)O)C(=O)N(c2ccccc2)N(c2ccccc2)C1=O | inactive | –
9 | CC=Cc1ccc(OC)c(OC)c1 | inactive | –
10 | COC(=O)c1cccnc1 | inactive | –
11 | OCc1cccc(Oc2ccccc2)c1 | inactive | –
12 | C=C[Si]1(C)O[Si](C)(C=C)O[Si](C)(C=C)O[Si](C)(C=C)O1 (configuration not stated) | inactive | –
13 | CC(=O)C1(C)CC2=C(CCCC2(C)C)CC1C (configuration not stated) | – | 85.8 µM (active)
14 | CC(C)=CCCC(C)CCOC=O (configuration not stated) | inactive | –
15 | CCCCCC(C=O)=Cc1ccccc1 | inactive | –
16 | COC(C)(C)CC(C)=O | inactive | –
17 | CCc1ccc(O)cc1 | inactive | –
18 | C=CCOC(=O)CCCCCC | inactive | –
19 | CCCN(CCC)S(=O)(=O)c1ccc(C(=O)O)cc1 | inactive | –
20 | C[Si]1(C)O[Si](C)(C)O[Si](C)(C)O1 | inactive | –

Row | SMILES | outcome | AC50
21 | CCCCCCOCCOCCO | inactive | –
22 | CCCCCCCC(=O)OCCCCCC | inactive | –
23 | Oc1ccc2cc(SSc3ccc4cc(O)ccc4c3)ccc2c1 | – | 8.33 µM (active)
24 | NCc1ccco1 | inactive | –
25 | CCCCCCCCCCCCS(=O)(=O)Cl | inactive | –
26 | CCC(C)=O | inactive | –
27 | Cc1c(Cl)cccc1[N+](=O)[O-] | inactive | –
28 | COC(=O)C=C(C)CCC=C(C)C | inactive | –
29 | CCc1ccc(O)c(OC)c1 | inactive | –
30 | CCCCCCCCc1ccc(S(=O)(=O)O)cc1 | – | 159 µM (active)
31 | CCCCC1CCC(O)CC1 (configuration not stated) | inactive | –
32 | O=c1c(O)c(-c2ccc(O)cc2)oc2cc(O)cc(O)c12 | inactive | –
33 | CCCCCCC(O)CCCCCCCCCCC(=O)O (configuration not stated) | inactive | –
34 | CCCCC(CC)COC(C)=O (configuration not stated) | inactive | –
35 | CCNCCO | inactive | –
36 | OC[C@H]1O[C@@H](Oc2ccc(O)cc2)[C@H](O)[C@@H](O)[C@@H]1O | inactive | –
37 | O=C1CCCC=CCCCCCCCCCC1 | inactive | –
38 | CCOC(=O)C1OC1c1ccccc1 (configuration not stated) | inactive | –
39 | C#CC(C)(O)CC(C)C (configuration not stated) | inactive | –

Target: Signal transducer and activator of transcription 3 (Homo sapiens) (UniProt P40763)
Assay: ATG_STAT3_CIS: Attagene CIS-FACTORIAL HepG2 Assay for human Signal Transducer and Activator of Transcription 3 (STAT3) (AID 2282963)
Settings: HepG2, Attagene cis-factorial STAT3 reporter transcription; actives raise or lower the signal
Outline: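 Readout: fluorescent reporter mRNA fragments resolved by capillary electrophoresis. Setup: HepG2 transfected with MRTUs reporting endogenous transcription-factor activity, dosed 24 h. Gain or loss of signal fitted bidirectionally against DMSO control.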

Sequence of Signal transducer and activator of transcription 3 (Homo sapiens) (P40763 whole entry, looked up): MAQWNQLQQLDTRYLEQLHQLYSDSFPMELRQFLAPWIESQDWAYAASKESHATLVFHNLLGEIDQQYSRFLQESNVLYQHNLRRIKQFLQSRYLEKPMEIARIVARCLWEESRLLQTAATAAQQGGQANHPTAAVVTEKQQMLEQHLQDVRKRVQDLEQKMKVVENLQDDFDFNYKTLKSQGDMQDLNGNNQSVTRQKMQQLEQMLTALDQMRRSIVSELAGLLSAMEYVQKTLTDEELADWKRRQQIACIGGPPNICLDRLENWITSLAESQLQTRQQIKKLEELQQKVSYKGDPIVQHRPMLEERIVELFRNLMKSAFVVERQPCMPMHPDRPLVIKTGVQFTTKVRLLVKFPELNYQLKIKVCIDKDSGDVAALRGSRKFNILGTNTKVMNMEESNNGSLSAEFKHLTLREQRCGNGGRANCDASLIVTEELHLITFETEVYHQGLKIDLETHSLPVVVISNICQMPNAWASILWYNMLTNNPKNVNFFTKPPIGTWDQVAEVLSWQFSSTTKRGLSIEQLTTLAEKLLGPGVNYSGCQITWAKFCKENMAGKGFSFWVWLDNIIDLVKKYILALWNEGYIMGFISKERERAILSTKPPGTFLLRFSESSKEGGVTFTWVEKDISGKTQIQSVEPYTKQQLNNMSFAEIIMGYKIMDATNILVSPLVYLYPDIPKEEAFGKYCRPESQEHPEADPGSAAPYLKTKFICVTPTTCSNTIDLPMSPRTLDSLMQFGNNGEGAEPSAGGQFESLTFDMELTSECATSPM

Row | SMILES | outcome
40 | Cc1ccc(N)c(S(=O)(=O)O)c1 | inactive
41 | CC1CC(O)CC(C)(C)C1 (configuration not stated) | inactive
42 | O=C(O)CNc1ccccc1 | inactive
43 | Cc1ncc[nH]1 | inactive
44 | O=Cc1ccccc1S(=O)(=O)O | inactive
45 | CCOc1ccc(NC(=O)CC(C)O)cc1 (configuration not stated) | inactive
46 | CC(C)(N=C=O)c1cccc(C(C)(C)N=C=O)c1 | inactive
47 | CCCCC1(COC(=O)CCC(=O)O)C(=O)N(c2ccccc2)N(c2ccccc2)C1=O | inactive
48 | CC=Cc1ccc(OC)c(OC)c1 | inactive
49 | COC(=O)c1cccnc1 | inactive
50 | OCc1cccc(Oc2ccccc2)c1 | inactive
51 | C=C[Si]1(C)O[Si](C)(C=C)O[Si](C)(C=C)O[Si](C)(C=C)O1 (configuration not stated) | inactive
52 | CC(=O)C1(C)CC2=C(CCCC2(C)C)CC1C (configuration not stated) | inactive
53 | CC(C)=CCCC(C)CCOC=O (configuration not stated) | inactive
54 | CCCCCC(C=O)=Cc1ccccc1 | inactive
55 | COC(C)(C)CC(C)=O | inactive
56 | CCc1ccc(O)cc1 | inactive
57 | C=CCOC(=O)CCCCCC | inactive
58 | CCCN(CCC)S(=O)(=O)c1ccc(C(=O)O)cc1 | inactive
59 | C[Si]1(C)O[Si](C)(C)O[Si](C)(C)O1 | inactive

Row | SMILES | outcome
60 | CCCCCCOCCOCCO | inactive
61 | CCCCCCCC(=O)OCCCCCC | inactive
62 | Oc1ccc2cc(SSc3ccc4cc(O)ccc4c3)ccc2c1 | inactive
63 | NCc1ccco1 | inactive
64 | CCCCCCCCCCCCS(=O)(=O)Cl | inactive
65 | CCC(C)=O | inactive
66 | Cc1c(Cl)cccc1[N+](=O)[O-] | inactive
67 | COC(=O)C=C(C)CCC=C(C)C | inactive
68 | CCc1ccc(O)c(OC)c1 | inactive
69 | CCCCCCCCc1ccc(S(=O)(=O)O)cc1 | inactive
70 | CCCCC1CCC(O)CC1 (configuration not stated) | inactive
71 | O=c1c(O)c(-c2ccc(O)cc2)oc2cc(O)cc(O)c12 | inactive
72 | CCCCCCC(O)CCCCCCCCCCC(=O)O (configuration not stated) | inactive
73 | CCCCC(CC)COC(C)=O (configuration not stated) | inactive
74 | CCNCCO | inactive
75 | OC[C@H]1O[C@@H](Oc2ccc(O)cc2)[C@H](O)[C@@H](O)[C@@H]1O | inactive
76 | O=C1CCCC=CCCCCCCCCCC1 | inactive
77 | CCOC(=O)C1OC1c1ccccc1 (configuration not stated) | inactive
78 | C#CC(C)(O)CC(C)C (configuration not stated) | inactive

Test system: not listed separately
Assay: ATG_TA_CIS: Attagene CIS-FACTORIAL HepG2 Assay for human TA Basal Promoter (AID 2282964)
Settings: HepG2 Attagene CIS-factorial TA basal promoter reporter; actives raise or lower the signal
Outline: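 HepG2 cells transiently transfected with multiplexed cis-promoter reporter units, dosed 24 h. Reporter mRNA measured by RT-PCR, 6-FAM labelling, HpaI digestion and capillary electrophoresis; bidirectional fit versus DMSO baseline, serving as background control.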

Row | SMILES | outcome | AC50
79 | Cc1ccc(N)c(S(=O)(=O)O)c1 | inactive | –
80 | CC1CC(O)CC(C)(C)C1 (configuration not stated) | inactive | –
81 | O=C(O)CNc1ccccc1 | inactive | –
82 | Cc1ncc[nH]1 | inactive | –
83 | O=Cc1ccccc1S(=O)(=O)O | inactive | –
84 | CCOc1ccc(NC(=O)CC(C)O)cc1 (configuration not stated) | inactive | –
85 | CC(C)(N=C=O)c1cccc(C(C)(C)N=C=O)c1 | inactive | –
86 | CCCCC1(COC(=O)CCC(=O)O)C(=O)N(c2ccccc2)N(c2ccccc2)C1=O | inactive | –
87 | CC=Cc1ccc(OC)c(OC)c1 | inactive | –
88 | COC(=O)c1cccnc1 | inactive | –
89 | OCc1cccc(Oc2ccccc2)c1 | inactive | –
90 | C=C[Si]1(C)O[Si](C)(C=C)O[Si](C)(C=C)O[Si](C)(C=C)O1 (configuration not stated) | inactive | –
91 | CC(=O)C1(C)CC2=C(CCCC2(C)C)CC1C (configuration not stated) | inactive | –
92 | CC(C)=CCCC(C)CCOC=O (configuration not stated) | inactive | –
93 | CCCCCC(C=O)=Cc1ccccc1 | inactive | –
94 | COC(C)(C)CC(C)=O | inactive | –
95 | CCc1ccc(O)cc1 | inactive | –
96 | C=CCOC(=O)CCCCCC | inactive | –
97 | CCCN(CCC)S(=O)(=O)c1ccc(C(=O)O)cc1 | inactive | –
98 | C[Si]1(C)O[Si](C)(C)O[Si](C)(C)O1 | inactive | –

Row | SMILES | outcome | AC50
99 | CCCCCCOCCOCCO | inactive | –
100 | CCCCCCCC(=O)OCCCCCC | inactive | –
101 | Oc1ccc2cc(SSc3ccc4cc(O)ccc4c3)ccc2c1 | – | 26.6 µM (active)
102 | NCc1ccco1 | inactive | –
103 | CCCCCCCCCCCCS(=O)(=O)Cl | inactive | –
104 | CCC(C)=O | inactive | –
105 | Cc1c(Cl)cccc1[N+](=O)[O-] | inactive | –
106 | COC(=O)C=C(C)CCC=C(C)C | inactive | –
107 | CCc1ccc(O)c(OC)c1 | inactive | –
108 | CCCCCCCCc1ccc(S(=O)(=O)O)cc1 | inactive | –
109 | CCCCC1CCC(O)CC1 (configuration not stated) | inactive | –
110 | O=c1c(O)c(-c2ccc(O)cc2)oc2cc(O)cc(O)c12 | inactive | –
111 | CCCCCCC(O)CCCCCCCCCCC(=O)O (configuration not stated) | inactive | –
112 | CCCCC(CC)COC(C)=O (configuration not stated) | inactive | –
113 | CCNCCO | inactive | –
114 | OC[C@H]1O[C@@H](Oc2ccc(O)cc2)[C@H](O)[C@@H](O)[C@@H]1O | inactive | –
115 | O=C1CCCC=CCCCCCCCCCC1 | inactive | –
116 | CCOC(=O)C1OC1c1ccccc1 (configuration not stated) | inactive | –
117 | C#CC(C)(O)CC(C)C (configuration not stated) | inactive | –
